Assay results published in PubChem BioAssay AID1159580 (chemical genetic matrix, 2015).
About 2,000 (36%) of roughly 5,500 compounds were called active. Another 18% or so got no clear call; they are omitted. Cut-off read from the data, not from the text of the source: active = normalized growth mostly below about 0.91 (no sharp cut-off); inconclusive = no clear call, values can overlap the other calls; inactive = mostly above about 0.92. Some of the results follow.

Experiment: chemical genetic growth profiling, strain panel (AID 1159580);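 note: tested at 20 µM; growth read once vehicle control cultures reached saturation at 30 °C; 1 = growth at the plate median or of vehicle wells; lower values mean less growth of the strain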
Conditions: S. cerevisiae deletion strains, growth OD

Measured: normalized growth

O=c1c(-c2ccc(O)cc2)coc2c(C3O[C@H](CO)[C@@H](O)[C@H](O)[C@H]3O)c(O)ccc12 (stereo not given in full)
inactive: locus YAL021C, strain ccr4, active compounds read low 1.01 | locus YAL026C, strain drs2, active compounds read low 0.991 | locus YAL030W, strain snc1, active compounds read low 0.982 | locus YBL061C, strain skt5, active compounds read low 0.977 | locus YBR009C, strain hhf1, active compounds read low 0.957 | locus YBR023C, strain chs3, active compounds read low 0.991 | locus YBR171W, strain sec66, active compounds read low 0.977 | locus YBR231C, strain swc5, active compounds read low 0.979 | locus YBR279W, strain paf1, active compounds read low 0.985 | locus YCL011C, strain gbp2, active compounds read low 0.968 | locus YCL016C, strain dcc1, active compounds read low 0.991 | locus YCL061C, strain MRC1, active compounds read low 0.994 | locus YCL069W, strain vba3, active compounds read low 0.973 | locus YCR088W, strain abp1, active compounds read low 0.996 | locus YDL005C, strain med2, active compounds read low 0.978 | locus YDL040C, strain nat1, active compounds read low 0.977 | locus YDR001C, strain nth1, active compounds read low 0.978 | locus YDR069C, strain doa4, active compounds read low 1 | locus YDR137W, strain rgp1, active compounds read low 0.995 | locus YDR159W, strain sac3, active compounds read low 0.933 | locus YDR195W, strain ref2 0.951 | locus YDR297W, strain sur2, active compounds read low 0.978 | locus YDR334W, strain swr1, active compounds read low 0.973 | locus YDR335W, strain msn5, active compounds read low 0.987 | locus YDR392W, strain spt3, active compounds read low 0.876 | locus YEL003W, strain gim4, active compounds read low 0.979 | locus YEL037C, strain rad23, active compounds read low 0.973 | locus YEL061C, strain CIN8 (second series), active compounds read low 0.974 | locus YER015W, strain faa2, active compounds read low 0.993 | locus YER016W, strain bim1, active compounds read low 0.989 | locus YER111C, strain swi4, active compounds read low 0.98 | locus YER155C, strain BEM2 (second series), active compounds read low 0.947 | locus YFR010W, strain ubp6, active compounds read low 0.977 | locus YGL167C, strain pmr1, active compounds read low 0.965 | locus YGL173C, strain kem1, active compounds read low 0.977 | locus YGL227W, strain vid30, active compounds read low 0.982 | locus YGL240W, strain doc1, active compounds read low 0.957 | locus YGL253W, strain hxk2, active compounds read low 0.982 | locus YHR013C, strain ard1, active compounds read low 0.921 | locus YHR027C, strain rpn1, active compounds read low 0.987 | locus YHR030C, strain SLT2, active compounds read low 0.957 | locus YHR079C, strain IRE1, active compounds read low 0.976 | locus YHR142W, strain chs7, active compounds read low 1.04 | locus YJL092W, strain hpr5, active compounds read low 0.992 | locus YJL095W, strain BCK1 (second series), active compounds read low 0.987 | locus YJL095W, strain BCK1, active compounds read low 0.973 | locus YJL115W, strain asf1, active compounds read low 0.98 | locus YJL129C, strain trk1, active compounds read low 0.997 | locus YJL154C, strain vps35, active compounds read low 0.972 | locus YJL164C, strain tpk1, active compounds read low 0.999 | locus YJL166W, strain qcr8, active compounds read low 0.98 | locus YJL187C, strain SWE1, active compounds read low 0.977 | locus YJR066W, strain TOR1, active compounds read low 0.898 | locus YKL160W, strain elf1, active compounds read low 1.04 | locus YKR026C, strain gcn3, active compounds read low 0.982 | locus YKR091W, strain srl3, active compounds read low 0.98 | locus YLL001W, strain dnm1, active compounds read low 0.99 | locus YLL026W, active compounds read low 0.993 | locus YLL041C, strain sdh2, active compounds read low 0.992 | locus YLR027C, strain aat2, active compounds read low 0.965 | locus YLR113W, strain HOG1, active compounds read low 1 | locus YLR221C, strain rsa3, active compounds read low 0.985 | locus YLR258W, strain gsy2, active compounds read low 0.982 | locus YLR262C, strain YPT6 (second series), active compounds read low 0.997 | locus YLR320W, strain mms22, active compounds read low 0.988 | locus YLR342W, strain FKS1, active compounds read low 0.974 | locus YLR357W, strain rsc2, active compounds read low 0.957 | locus YLR370C, strain arc18, active compounds read low 0.981 | locus YLR384C, strain iki3, active compounds read low 0.975 | locus YML120C, strain ndi1, active compounds read low 0.995 | locus YMR058W, strain fet3, active compounds read low 0.969 | locus YMR125W, strain sto1, active compounds read low 0.954 | locus YMR129W, active compounds read low 0.962 | locus YMR205C, strain PFK2, active compounds read low 0.941 | locus YMR231W, strain pep5, active compounds read low 0.985 | locus YNL071W, strain lat1, active compounds read low 0.979 | locus YNL183C, strain NPR1, active compounds read low 0.91 | locus YNL209W, strain ssb2, active compounds read low 0.984 | locus YNL248C, strain rpa49, active compounds read low 1.03 | locus YNL322C, strain KRE1 (second series), active compounds read low 0.982 | locus YNR049C, strain mso1, active compounds read low 0.973 | locus YOR001W, strain rrp6, active compounds read low 1.01 | locus YOR070C, strain gyp1, active compounds read low 0.983 | locus YOR080W, strain dia2, active compounds read low 0.98 | locus YOR083W, strain WHI5, active compounds read low 1.06 | locus YOR106W, strain vam3, active compounds read low 1.01 | locus YOR231W, strain MKK1, active compounds read low 0.96 | locus YOR265W, strain rbl2, active compounds read low 0.989 | locus YOR270C, strain vph1, active compounds read low 0.969 | locus YOR290C, strain snf2, active compounds read low 0.921 | locus YPL051W, strain arl3, active compounds read low 1.01 | locus YPL078C, strain atp4, active compounds read low 1.01 | locus YPL106C, strain sse1, active compounds read low 0.93 | locus YPL240C, strain hsp82, active compounds read low 1.01 | locus YPL256C, strain CLN2, active compounds read low 0.979
